What all share (test): DAPPL (digital affinity profiling via proximity ligation, sequencing); 10 mM Tris-HCl pH 7.5, 50 mM NaCl, 1 mM DTT, 4% glycerol, room temperature, 30 min; GST-TFs on glutathione beads, 16-mer random dsDNA library, 0.1% formaldehyde crosslink after washing; high values mean tight binding
What all share (details): protein: recombinant; tags: N-terminal GST; dsDNA, one strand shown

The target of one assay is T1, ERF (Homo sapiens, UniProt P50548 1-548).
T1 sequence: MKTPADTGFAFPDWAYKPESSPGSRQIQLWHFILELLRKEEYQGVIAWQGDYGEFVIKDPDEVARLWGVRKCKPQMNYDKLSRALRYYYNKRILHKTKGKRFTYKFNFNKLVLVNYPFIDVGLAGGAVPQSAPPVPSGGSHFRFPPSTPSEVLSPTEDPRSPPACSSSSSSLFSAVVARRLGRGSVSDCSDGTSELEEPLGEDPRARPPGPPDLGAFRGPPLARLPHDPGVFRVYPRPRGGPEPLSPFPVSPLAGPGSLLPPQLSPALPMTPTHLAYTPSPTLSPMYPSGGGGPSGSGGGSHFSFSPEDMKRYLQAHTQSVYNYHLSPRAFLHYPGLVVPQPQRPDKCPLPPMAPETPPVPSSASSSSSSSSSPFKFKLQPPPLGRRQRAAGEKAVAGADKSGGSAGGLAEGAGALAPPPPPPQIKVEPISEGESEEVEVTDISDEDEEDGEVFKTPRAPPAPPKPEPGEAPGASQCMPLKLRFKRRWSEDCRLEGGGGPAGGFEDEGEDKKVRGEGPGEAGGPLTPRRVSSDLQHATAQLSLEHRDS
In short, it runs like this:
(§1)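 Yeast served to express human transcription factors as GST fusions, which were then captured on glutathione beads and labelled with DNA barcodes. Pooled with a tag-only sample, they were incubated with 200 nmole of a 16-mer random double-stranded DNA library for 30 min at room temperature in Tris/NaCl/DTT/glycerol buffer, washed, crosslinked with 0.1% formaldehyde, ligated by proximity, amplified by PCR and sequenced. Dividing each hexamer's read frequency for a factor by its frequency for the tag-only sample gives the binding signal.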

For the next assay, the target named is T2, ETV3L (Homo sapiens, UniProt Q6ZN32 1-361).
T2 sequence: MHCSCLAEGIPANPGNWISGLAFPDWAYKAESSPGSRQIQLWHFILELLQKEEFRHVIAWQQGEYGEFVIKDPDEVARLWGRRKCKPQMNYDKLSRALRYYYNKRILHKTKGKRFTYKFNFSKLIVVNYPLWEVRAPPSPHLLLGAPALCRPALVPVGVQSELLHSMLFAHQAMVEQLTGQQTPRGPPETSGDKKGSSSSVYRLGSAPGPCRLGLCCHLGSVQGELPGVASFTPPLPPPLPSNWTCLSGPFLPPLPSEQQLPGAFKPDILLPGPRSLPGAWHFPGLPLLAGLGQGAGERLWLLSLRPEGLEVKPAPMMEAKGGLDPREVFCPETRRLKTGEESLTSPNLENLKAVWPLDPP
Put shortly:
as §1

A further assay deals with T3, ETS2 (Homo sapiens, UniProt P15036 1-469).
T3 sequence: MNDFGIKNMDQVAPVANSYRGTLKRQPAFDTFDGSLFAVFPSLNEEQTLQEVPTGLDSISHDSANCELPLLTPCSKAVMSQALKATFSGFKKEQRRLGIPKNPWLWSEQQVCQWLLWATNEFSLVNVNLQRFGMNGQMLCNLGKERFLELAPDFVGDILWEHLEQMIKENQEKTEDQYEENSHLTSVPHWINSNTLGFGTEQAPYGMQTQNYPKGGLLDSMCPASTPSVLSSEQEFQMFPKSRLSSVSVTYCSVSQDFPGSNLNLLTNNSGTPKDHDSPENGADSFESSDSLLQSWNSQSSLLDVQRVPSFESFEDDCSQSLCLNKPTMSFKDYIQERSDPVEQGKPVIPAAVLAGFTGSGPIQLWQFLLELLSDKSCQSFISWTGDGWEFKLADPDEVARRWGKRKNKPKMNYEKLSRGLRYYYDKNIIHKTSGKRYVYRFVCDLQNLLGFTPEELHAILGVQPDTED
Put shortly: as §1

The next assay concerns the target T4, SPDEF (Homo sapiens, UniProt O95238 1-335).
T4 sequence: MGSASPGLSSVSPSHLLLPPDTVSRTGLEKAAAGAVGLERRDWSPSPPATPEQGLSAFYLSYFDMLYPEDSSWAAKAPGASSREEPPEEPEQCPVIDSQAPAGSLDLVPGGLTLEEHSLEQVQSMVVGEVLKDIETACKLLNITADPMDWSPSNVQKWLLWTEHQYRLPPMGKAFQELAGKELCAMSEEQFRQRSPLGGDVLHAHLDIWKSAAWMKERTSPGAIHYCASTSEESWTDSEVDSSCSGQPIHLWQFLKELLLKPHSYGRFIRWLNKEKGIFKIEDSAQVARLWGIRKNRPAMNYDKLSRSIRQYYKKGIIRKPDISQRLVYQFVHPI
Put shortly:
as §1

A further assay deals with T5, ETV7 (Homo sapiens, UniProt Q9Y603 1-341).
T5 sequence: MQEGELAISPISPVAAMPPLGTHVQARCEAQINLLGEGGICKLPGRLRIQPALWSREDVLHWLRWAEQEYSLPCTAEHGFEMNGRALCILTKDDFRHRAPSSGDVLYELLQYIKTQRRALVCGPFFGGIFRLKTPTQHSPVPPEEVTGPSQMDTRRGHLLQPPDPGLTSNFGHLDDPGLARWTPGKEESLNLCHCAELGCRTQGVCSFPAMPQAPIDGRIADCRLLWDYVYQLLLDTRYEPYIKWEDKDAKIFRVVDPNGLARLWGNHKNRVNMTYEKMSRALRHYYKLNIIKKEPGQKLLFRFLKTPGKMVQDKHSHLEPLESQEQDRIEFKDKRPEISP
In short, it runs like this: as §1

In a further assay the target is T6, ELF5 (Homo sapiens, UniProt Q9UKW6-2 1-255).
T6 sequence: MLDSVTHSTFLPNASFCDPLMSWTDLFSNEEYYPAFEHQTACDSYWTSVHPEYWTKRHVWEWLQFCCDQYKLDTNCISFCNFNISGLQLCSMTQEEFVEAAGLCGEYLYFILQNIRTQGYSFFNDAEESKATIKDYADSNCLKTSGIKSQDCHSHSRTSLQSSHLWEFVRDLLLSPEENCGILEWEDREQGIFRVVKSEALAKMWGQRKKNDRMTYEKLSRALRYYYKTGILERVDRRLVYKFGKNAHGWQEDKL
Put shortly: as §1

The target in another assay is T7, ETV3 (Homo sapiens, UniProt P41162-2 1-143).
T7 sequence: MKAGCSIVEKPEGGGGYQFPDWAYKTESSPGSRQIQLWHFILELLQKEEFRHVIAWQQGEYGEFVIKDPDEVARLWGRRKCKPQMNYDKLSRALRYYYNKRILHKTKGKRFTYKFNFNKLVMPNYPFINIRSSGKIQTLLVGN
Put shortly: as §1

The target in the next assay is ETV6 (Homo sapiens, UniProt P41212 1-452). In short, it runs like this:
as §1

Sequence of ETV6 (P41212 whole entry): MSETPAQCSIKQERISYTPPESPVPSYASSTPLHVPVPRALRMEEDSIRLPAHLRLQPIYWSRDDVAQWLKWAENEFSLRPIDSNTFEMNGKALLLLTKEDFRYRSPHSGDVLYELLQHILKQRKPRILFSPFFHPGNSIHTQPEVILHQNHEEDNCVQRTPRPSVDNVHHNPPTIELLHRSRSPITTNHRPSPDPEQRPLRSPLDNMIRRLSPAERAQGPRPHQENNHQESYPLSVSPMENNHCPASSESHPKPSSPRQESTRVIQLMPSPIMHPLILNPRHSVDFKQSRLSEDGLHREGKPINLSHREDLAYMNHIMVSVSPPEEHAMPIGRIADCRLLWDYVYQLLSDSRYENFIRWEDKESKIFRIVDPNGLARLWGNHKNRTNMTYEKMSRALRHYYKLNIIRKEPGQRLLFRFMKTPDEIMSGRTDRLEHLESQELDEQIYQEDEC

For the sequence CGTATC, the binding signal in the assay with ERF was 1.15 fold enrichment (6-mer frequency, TF over GST control); with ETV3L, 1.24 fold enrichment (6-mer frequency, TF over GST control); in the assay with ETS2, 1.11 fold enrichment (6-mer frequency, TF over GST control); with SPDEF, 1.57 fold enrichment (6-mer frequency, TF over GST control); in the assay with ETV7, 1.1 fold enrichment (6-mer frequency, TF over GST control); with ELF5, 1.19 fold enrichment (6-mer frequency, TF over GST control). Besides, the binding signal was 1.28 fold enrichment (6-mer frequency, TF over GST control) with ETV3 and 1.09 fold enrichment (6-mer frequency, TF over GST control) in the assay with ETV6.
For the sequence TGTACA, the binding signal with ERF was 1.28 fold enrichment (6-mer frequency, TF over GST control); in the assay with ETV3L, 1.23 fold enrichment (6-mer frequency, TF over GST control); with ETS2 it was 1.24 fold enrichment (6-mer frequency, TF over GST control); with SPDEF, 1.67 fold enrichment (6-mer frequency, TF over GST control); with ETV7, 1.36 fold enrichment (6-mer frequency, TF over GST control); with ELF5 it was 1.12 fold enrichment (6-mer frequency, TF over GST control). Besides, the binding signal is 1.17 fold enrichment (6-mer frequency, TF over GST control) with ETV3 and 1.29 fold enrichment (6-mer frequency, TF over GST control) with ETV6.
As to ATGTTG, the binding signal with ERF is 1.24 fold enrichment (6-mer frequency, TF over GST control); in the assay with ETV3L, 1.23 fold enrichment (6-mer frequency, TF over GST control); with ETS2 it was 1.22 fold enrichment (6-mer frequency, TF over GST control); in the assay with SPDEF, 1.31 fold enrichment (6-mer frequency, TF over GST control); with ETV7 it was 1.43 fold enrichment (6-mer frequency, TF over GST control); with ELF5, 1.15 fold enrichment (6-mer frequency, TF over GST control). Moreover, the binding signal in the assay with ETV3 is 1.33 fold enrichment (6-mer frequency, TF over GST control); in the assay with ETV6, 1.22 fold enrichment (6-mer frequency, TF over GST control).
For TCTCCG, the binding signal is 1.38 fold enrichment (6-mer frequency, TF over GST control) in the assay with ERF; 1.43 fold enrichment (6-mer frequency, TF over GST control) with ETV3L; 1.62 fold enrichment (6-mer frequency, TF over GST control) with ETS2; 1.65 fold enrichment (6-mer frequency, TF over GST control) with SPDEF; 1.31 fold enrichment (6-mer frequency, TF over GST control) with ETV7; 1.56 fold enrichment (6-mer frequency, TF over GST control) with ELF5. For the same sequence, the binding signal with ETV3 was 1.66 fold enrichment (6-mer frequency, TF over GST control); with ETV6 it was 1.48 fold enrichment (6-mer frequency, TF over GST control).
For TTGTAC, the binding signal was 1.31 fold enrichment (6-mer frequency, TF over GST control) with ERF; 1.41 fold enrichment (6-mer frequency, TF over GST control) with ETV3L; 1.34 fold enrichment (6-mer frequency, TF over GST control) with ETS2; 1.54 fold enrichment (6-mer frequency, TF over GST control) with SPDEF; 1.33 fold enrichment (6-mer frequency, TF over GST control) with ETV7; 1.23 fold enrichment (6-mer frequency, TF over GST control) with ELF5. Moreover, the binding signal with ETV3 was 1.44 fold enrichment (6-mer frequency, TF over GST control); with ETV6 it was 1.48 fold enrichment (6-mer frequency, TF over GST control).
As to ATCCAC, the binding signal in the assay with ERF was 1.27 fold enrichment (6-mer frequency, TF over GST control); with ETV3L, 1.05 fold enrichment (6-mer frequency, TF over GST control); in the assay with ETS2, 1.2 fold enrichment (6-mer frequency, TF over GST control); in the assay with SPDEF it was 1.18 fold enrichment (6-mer frequency, TF over GST control); in the assay with ETV7, 1.18 fold enrichment (6-mer frequency, TF over GST control); with ELF5, 1.16 fold enrichment (6-mer frequency, TF over GST control). In addition, the binding signal is 1.14 fold enrichment (6-mer frequency, TF over GST control) with ETV3 and 1.25 fold enrichment (6-mer frequency, TF over GST control) in the assay with ETV6.
Turning to TACCTG, the binding signal with ERF was 1.22 fold enrichment (6-mer frequency, TF over GST control); with ETV3L it was 1.09 fold enrichment (6-mer frequency, TF over GST control); in the assay with ETS2, 1.15 fold enrichment (6-mer frequency, TF over GST control); with SPDEF, 1.11 fold enrichment (6-mer frequency, TF over GST control); with ETV7, 1.24 fold enrichment (6-mer frequency, TF over GST control); in the assay with ELF5, 1.21 fold enrichment (6-mer frequency, TF over GST control). For the same sequence, the binding signal in the assay with ETV3 was 1.19 fold enrichment (6-mer frequency, TF over GST control); with ETV6, 1.2 fold enrichment (6-mer frequency, TF over GST control).

Values taken from paper PMC7862700, “An all-to-all approach to the identification of sequence-specific readers for epigenetic DNA modifications on cytosine”.
